# Experimental data published in PubChem BioAssay (EPA / NIEHS).
# Results filed as inconclusive are left out. Calls of active or inactive are those of the source. How the source made its calls: active means hit-call score of the fitted dose curve at least 0.9, where 1 is the maximum; inconclusive means response in the unintended direction; inactive means score below 0.9.
# Assay: Tanguay_ZF_120hpf_SNOU_legacy: (Legacy) Oregon State University Tanguay Lab 120 Hour Post-fertilization zebrafish Assay for Snout Malformation (AID 2283637)
# Procedure, shortened: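 Dechorionated tropical 5D wild-type zebrafish embryos exposed statically from 6 to 120 hpf at 28C, one per well, in 0.64% DMSO. Snout malformation scored as present/absent by brightfield at 120 hpf; dead embryos not scored.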
row,Structure (SMILES),outcome
1,COc1cccc(-c2ccc(/C=C\CN3CCCCCC3)cc2Cl)c1,inactive
2,CC[C@H]1CC[C@H](NCc2cc3c(cc2OC)[C@H]2C[C@H]2C(=O)N3C)[C@H](c2ccccc2)N1,inactive
3,CNCc1ccc(NC(=O)c2c[nH]c3c2C(=O)CCC3)cc1,inactive
4,O=c1[nH]c2ccc(S(=O)CCN3CCC(Cc4ccc(F)cc4)CC3)cc2o1 (stereo not drawn),inactive
5,CCN(C(=O)c1cc(C)cc(OC[C@H](C)Nc2ccncc2)c1)C(C)C,inactive
6,CN(C)c1ccc(Cc2ccc(N(C)C)cc2)cc1,inactive
7,CCNc1ccccc1,inactive
8,CC(C)=CCC/C(C)=C/CO,inactive
9,CC(=O)c1ccc2c(c1)[C@H](NC(=O)c1ccc(F)cc1)[C@@H](O)C(C)(C)O2,inactive
10,CCCC(=O)OCC,inactive
11,CC1=CC(=O)CC(C)(C)C1,inactive
12,CCCCC(CC)COC(=O)c1ccc(C(=O)OCC(CC)CCCC)cc1 (stereo not drawn),inactive
13,COc1ccc2sc(C(=O)Nc3nnn[nH]3)c(OC(C)C)c2c1,inactive
14,CCOC(=O)COc1ccc2c(c1)CC(NCC(O)c1cccc(Cl)c1)CC2 (stereo not drawn),inactive
15,CCOc1cccc(-n2cc(C(=O)N3CCN(c4cc(C(=O)O)c5ccccc5c4)CC3)nc2-c2ccc(C)cc2)c1,inactive

# Assay: Tanguay_ZF_120hpf_JAW_legacy: (Legacy) Oregon State University Tanguay Lab 120 Hour Post-fertilization zebrafish Assay for Jaw Malformation (AID 2283638);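 on AC50: active means more embryos with jaw malformation than DMSO controls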
# Procedure, shortened: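 Binary jaw-malformation call at 120 hpf by brightfield microscopy. Embryos (Tropical 5D strain, chorion removed at 4 hpf) were dosed statically at 6 hpf, one per well, at 28C with 0.64% DMSO. Embryos that died were not scored.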
Structure (SMILES),outcome,AC50
COc1cccc(-c2ccc(/C=C\CN3CCCCCC3)cc2Cl)c1,inactive,–
CC[C@H]1CC[C@H](NCc2cc3c(cc2OC)[C@H]2C[C@H]2C(=O)N3C)[C@H](c2ccccc2)N1,inactive,–
CCCCCCCCO,inactive,–
Fc1ccccc1[C@@H](F)COC1CCC(Nc2ncnc3[nH]ncc23)CC1 (stereo partly drawn),–,38 µM (active)
CNCc1ccc(NC(=O)c2c[nH]c3c2C(=O)CCC3)cc1,inactive,–
O=c1[nH]c2ccc(S(=O)CCN3CCC(Cc4ccc(F)cc4)CC3)cc2o1 (stereo not drawn),inactive,–
CCN(C(=O)c1cc(C)cc(OC[C@H](C)Nc2ccncc2)c1)C(C)C,inactive,–
Cc1ccc(O)cc1,inactive,–
CNS(=O)(=O)c1cc(C(=O)N2CCC(CCN3C4CCC3CC(n3c(C)nc5ccccc53)C4)(c3cccc(F)c3)CC2)c(Cl)cc1F (stereo not drawn),inactive,–
CC(C)CCO,inactive,–
CCCCC(CC)COC(=O)CCCCCCCCC(=O)OCC(CC)CCCC (stereo not drawn),inactive,–
CN(C)c1ccc(Cc2ccc(N(C)C)cc2)cc1,inactive,–
CCNc1ccccc1,inactive,–
CCn1nc(Cc2ccccc2)cc1C1CCN(C[C@H]2C[C@H](N(C)[C@@H](C(=O)O)C(C)C)C[C@@H]2c2cccc(F)c2)CC1,inactive,–
CC(C)CCCCCCOC(=O)c1ccc(C(=O)OCCCCCCC(C)C)c(C(=O)OCCCCCCC(C)C)c1,inactive,–
CC(C)=CCC/C(C)=C/CO,inactive,–
CC(=O)c1ccc2c(c1)[C@H](NC(=O)c1ccc(F)cc1)[C@@H](O)C(C)(C)O2,inactive,–
O=C(O)CCN(C1(C(=O)NO)CCCC1)S(=O)(=O)c1ccc(Oc2ccc(F)cc2)cc1,inactive,–
Cc1ccc(N)cc1O,inactive,–
CCCC(=O)OCC,inactive,–
COC(=O)CC(=O)OC,inactive,–
CCCCC(CC)COC(=O)c1ccc(C(=O)OCC(CC)CCCC)cc1 (stereo not drawn),inactive,–
COc1ccc2sc(C(=O)Nc3nnn[nH]3)c(OC(C)C)c2c1,inactive,–
Cc1c(-c2cccnc2)c2ccccc2n1CCCCC(=O)O,inactive,–
CCc1cc(SCc2sc(-c3ccc(C(F)(F)F)cc3)nc2CN2CCN(c3ccc(OC)cc3)CC2)ccc1OCC(=O)O,inactive,–
CCOC(=O)COc1ccc2c(c1)CC(NCC(O)c1cccc(Cl)c1)CC2 (stereo not drawn),inactive,–
CCOc1cccc(-n2cc(C(=O)N3CCN(c4cc(C(=O)O)c5ccccc5c4)CC3)nc2-c2ccc(C)cc2)c1,inactive,–
COCCOc1cc2cc(C(=O)NC3CCN(C(C)C)CC3)n(CC(=O)Nc3ccc(Cl)cn3)c2cn1,inactive,–
